Source: PubChem BioAssay (National Center for Advancing Translational Sciences (NCATS))
Sfp inh: blocks B. subtilis Sfp PPTase activity; AID 1490; 310,000 compounds, 3.5% hits; Potency, µM, inactives show largest response in the series, negative = inhibition, usual class: inhibitors; Biochemical Sfp PPTase activity, qHTS;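 also: the enzyme is Sfp with the accession as filed and its product quenches rhodamine fluorescence; 0% = enzyme reaction without inhibitor and -100% = no enzyme wells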
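With Hepes-Na pH 7.6 buffer containing 10 mM MgCl2, Sfp (15 nM) modified BHQ-2-YbbR (12.5 uM) using rhodamine-CoA (5 uM). Two reads 30 minutes apart at 525/598 nm yielded each well's rate.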
PLK1 PBD block: blocks phosphopeptide binding to human PLK1 polo-box domain | P53350 | Plk1 PBD binding of FITC phosphopeptide, fluorescence polarization | Potency, µM, without a hit: max response, negative = inhibition, most hits filed as inhibitors | 360,000 compounds, 2.8% hits | AID 720504; also: series mostly up to about 57 µM; nearly all actives have a fitted effect of over 65% in size
VDR inh: blocks the human vitamin D receptor; Potency, µM, for the others: max response, negative = inhibition, usual class: inhibitors; VDR-SRC2-3 peptide fluorescence polarization, 2 h; AID 504847; 400,000 compounds, 0.93% hits
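Fluorescence polarization assay of small-molecule disruption of VDR binding to coregulator peptide SRC2-3. Compounds and controls pin-transferred, then read after 2 h incubation at ambient room temperature.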
ALOX12 inh: inhibitors of human 12S-lipoxygenase ALOX12. Potency, µM (series often up to 108 µM), for the others: top-dose activity change, negative = inhibition, usual class: inhibitors. purified 12hLO, xylenol orange hydroperoxide absorbance. AID 1671190. 580,000 compounds, 1.1% hits
Target sequence (P18054 whole entry, looked up): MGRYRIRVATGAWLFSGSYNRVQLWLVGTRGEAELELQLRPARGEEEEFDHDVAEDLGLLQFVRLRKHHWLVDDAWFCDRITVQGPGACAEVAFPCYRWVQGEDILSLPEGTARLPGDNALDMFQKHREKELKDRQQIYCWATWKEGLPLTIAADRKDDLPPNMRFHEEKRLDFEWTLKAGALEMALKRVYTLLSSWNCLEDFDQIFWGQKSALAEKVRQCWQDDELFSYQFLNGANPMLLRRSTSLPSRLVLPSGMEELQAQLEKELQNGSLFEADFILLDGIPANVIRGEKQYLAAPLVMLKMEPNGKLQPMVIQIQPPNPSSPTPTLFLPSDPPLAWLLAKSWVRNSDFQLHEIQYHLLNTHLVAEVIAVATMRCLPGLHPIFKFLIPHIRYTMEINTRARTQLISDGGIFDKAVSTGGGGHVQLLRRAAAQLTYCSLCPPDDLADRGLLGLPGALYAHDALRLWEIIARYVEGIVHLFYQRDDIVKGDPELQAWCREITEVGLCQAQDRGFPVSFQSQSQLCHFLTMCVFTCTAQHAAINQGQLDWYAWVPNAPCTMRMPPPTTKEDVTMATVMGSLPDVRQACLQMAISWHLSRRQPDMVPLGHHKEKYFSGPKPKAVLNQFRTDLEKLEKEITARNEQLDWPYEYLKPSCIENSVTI
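Purified human 12hLO at 150 nM in 25 mM Hepes, 0.01% Triton X-100, pH 7.0, preincubated 15 min at room temperature with compound. Reaction started with 40 uM arachidonic acid, 30 min at room temperature. Hydroperoxide measured by Fe-xylenol orange, 573/405 nm absorbance ratio.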
An asterisk follows results filed as active; ? = inconclusive; . = no result shown; ! = not confirmed by another sample. Only some compounds are listed: those with a hit (about 4.2% of all), similar ones and a draw of the others. Calls follow the shape of the dose curve; as a rule, active = well fitted curve in the direction sought with a large enough effect; inconclusive = small, poorly fitted or top-dose-only effect, or another doubt; inactive = no such curve, though single readings can be large; an effect the other way counts as inactive or inconclusive. Unless noted, % is scaled to controls: 0 for no effect and ±100 for the full control effect; potency is read from the fitted curve at half-maximal effect.

SMILES	Sfp inh	PLK1 PBD block	VDR inh	ALOX12 inh
COc1ccc(NC(=S)N2CCC(N(C)CC3CCCO3)CC2)cc1Cl (centres undefined)	40µM*	?	-15%	-24%
O=C(Nc1ccc2c(c1)CCCN2C(=O)c1cccs1)c1cccc(F)c1	-7%	?	-16%	-12%
O=C(c1ccccc1)N1CCc2[nH]nc(-c3ccccc3)c2C1	11%	-3%	-2%	8%
CCn1c(-c2sc(-c3ccccc3)nc2C)n[nH]c1=S	-20%	-22%	-11%	45µM*
COc1ccc(OCc2nnc(SCC(=O)N(C)Cc3ccccc3)n2N)cc1	25µM*	11µM*	79µM*	?
O=C(COc1ccccc1)Nc1ccc(-c2nnc3n2CCCC3)cc1	.	.	.	28µM*
COc1ccc(CCCc2n[nH]c(=S)o2)cc1	-5%	-3%	2%	-29%
Cc1nc(-c2cn[nH]c2-c2ccc(O)cc2O)cs1	-1%	-8%	-7%	-13%
CO/N=C/c1c(C(=O)OC)nn(-c2ccccc2)c1Cl	15%	3.8µM*	?	?
S=c1[nH]c2ccccc2n1CCOc1ccccc1	89µM*	19µM*	?	40µM*
O=C1CC(c2ccc3c(c2)OCO3)c2cc(O)ccc2O1 (centres undefined)	89µM*	.	?	.
O=C(CCc1nnc(-c2ccc3c(c2)OCO3)o1)NCCc1ccccc1F	17%	12µM*	?	1%
O=S(=O)(Nc1ccc(O)c(NS(=O)(=O)c2ccccc2)c1)c1ccccc1	40µM*	-10%	5%	?
Cc1ccc(S(=O)(=O)N2CCOCC2)cc1NC(=O)CNCc1cccnc1	?	0%	-26%	-19%
CSC1=NSC2=NC(=O)/C(=C\c3coc4ccccc4c3=O)C(=N)N12	-4%	27µM*	?	?
O=c1c2ccccc2sn1-c1cc(S(=O)(=O)N2CCOCC2)ccc1N1CCCC1	0.2µM*	3µM*	?	?
O=C(CSc1nc2cc(Cl)ccc2o1)Nc1ccc(N2CCOCC2)cc1	7%	-7%	-1%	-18%
CC(=O)Cc1nsc(Nc2ccc(C)cc2)n1	26%	27µM*	?	-2%
Cc1noc(C)c1COC(=O)c1cccc(S(=O)(=O)N2CCCCCC2)c1	6%	-3%	4%	0%
Cc1noc(C)c1CCC(=O)N1CCCCCCNC(=O)CC1	.	.	.	36%
CC(C)Cn1c(SCC(=O)NC(C)c2ccccc2Cl)nc2ncccc2c1=O (centres undefined)	.	.	.	-19%
COc1cc(C(c2c(C)[nH][nH]c2=O)c2c(C)[nH][nH]c2=O)cc([N+](=O)[O-])c1O	-14%	27µM*	-15%	11%
Cc1c(C(=O)NN2CCCCC2)nn(-c2ccc(Cl)cc2Cl)c1-c1ccc(Cl)cc1	-12%	.	?	24µM*!
CC(C)c1ccc(C2C(C#N)=C(SCC(N)=O)NC3=C2C(=O)CCC3)cc1 (centres undefined)	.	.	.	45µM*
COCC(=O)N(Cc1cc2ccc(C)cc2[nH]c1=O)c1ccc(C)cc1C	14%	-5%	6%	-11%
SMILES	Sfp inh	PLK1 PBD block	VDR inh	ALOX12 inh
N/C(Cc1nc2ccccc2s1)=N\O	2%	-7%	-6%	0%
Cc1cccc(NC(=S)NC(=O)c2ccc(-c3ccccc3)cc2)n1	18%	-8%	-9%	35µM*
CCCCOc1ccc(C2OC34CCCCC3C(C#N)(C#N)C2(C#N)C(=N)O4)cc1 (centres undefined)	8%	21µM*	?	.
Cc1cc(C)n(-c2nc3ccccc3nc2Nc2ccc(F)cc2C)n1	.	.	.	24%
O=c1[nH]c(/C=C/c2cccnc2)c([N+](=O)[O-])c(=O)[nH]1	1%	-5%	-15%	-6%
Cc1ccc(/C=C2\SC(=S)N(Cc3ccccc3)C2=O)o1	?	-13%	-8%	45µM*
O=c1oc2ccccc2cc1-c1nc(-c2cccs2)cs1	14%	11µM*	3%	-13%
O=C(NC(c1ccccc1)c1ccccc1)c1ccc(=O)[nH]n1	3%	24µM*	-17%	-13%
O=C(Nc1cccc(Cl)c1)N1CCN2C(=O)c3ccccc3C12c1ccccc1 (centres undefined)	17%	12µM*	-14%	13%
Cc1ccc2c(C)c(C(=O)N3CCN(Cc4ccc5c(c4)OCO5)CC3)oc2c1C	79µM*	4%	12%	-18%
CC(NS(=O)(=O)c1ccccc1Cl)C1CC2CCC1C2 (centres undefined)	11%	?	-15%	-8%
CN1CCN(C(=O)c2ccc3c(c2)N(Cc2ccccc2)CCS3)CC1	-5%	-7%	-8%	.
O=c1c(-c2ccco2)[n+]([O-])c2ccccc2n1OCc1ccccc1F	-5%	?	2%	-18%
